Measurements taken from PubChem BioAssay AID743415 (Broad Institute, 2014).
Potency and affinity values are given separately. Calls of active or inactive are those of the source.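 Rule for the calls: active = compounds lowering Shn3 expression whose fitted half-maximal concentration is at most twice the top valid dose; inconclusive = flat partial decrease or an invalid curve fit; inactive = the rest.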

Assay: Shn3 transcript knock-down in Clone20 cells – cell-based, qPCR, cherry-pick, dose response (AID 743415)
Conditions: Shn3 mRNA qPCR, overnight; series mostly up to 35 µM; relative Shn3 expression (fraction): at the top concentration

Relative Shn3 expression (fraction), inactive:
COc1ccccc1NS(=O)(=O)c1cc(NC(=O)c2ccc(Cl)nc2)ccc1Cl 0.652
CC1Cc2cc(S(=O)(=O)N3CCN(c4ccc(Cl)cc4)CC3)ccc2N1C(=O)C1CC1 (configuration not stated) 1.16
Cc1ccc2nc(NC(=O)C3CCN(S(=O)(=O)c4ccc5c(c4)oc(=O)n5C)CC3)sc2c1 1.28
CCCCOCCCNc1ncnc2c1[nH]c1ccccc12 1.63
CC1CCCC(NC(=O)c2cccc(S(=O)(=O)N3CCN(c4ccccc4)CC3)c2)C1C (configuration not stated) 1.12
CC(Sc1nc2ccccc2c(=O)n1C)C(=O)N(C)C1CCCCC1 (configuration not stated) 1.25
Nc1ncnc2c1c(-c1ccc(Oc3ccccc3)cc1)cn2C1CCCC1 0.905
Oc1ccc(-c2n[nH]c(C(F)(F)F)c2-c2ccccc2)c(O)c1 1.47
CCC(C)c1ccc(S(=O)(=O)N2CCN(C(=O)c3ccc(Cl)c(S(=O)(=O)N4CCOCC4)c3)CC2)cc1 (configuration not stated) 1.15
c1ccc(CNc2ncnc3scc(-c4cccs4)c23)nc1 0.593
Cc1cccc(NS(=O)(=O)c2ccc(C3CCCCC3)cc2)c1 2.21
Cn1nc(CC(=O)Nc2ccc3c(c2)OCCO3)c2ccccc2c1=O 1.02
CCn1c(CNC(=O)c2cc(OC)c(OC)c(OC)c2)cc2cc(C)ccc21 1.06
Cc1nc2scc(C)n2c(=O)c1S(=O)(=O)Nc1ccc(N2CCOCC2)c(Cl)c1 1.48
CCN(CC)S(=O)(=O)c1ccc(S(=O)(=O)Nc2c(C)nn(C)c2C)cc1 1.13
CCCOC(=O)c1ccc(OCC(O)Cn2c(C)nc3ccccc32)cc1 (configuration not stated) 1.21
Cc1nc(NC(C)c2ccccc2)c2oc3ccccc3c2n1 (configuration not stated) 1.16
